# PubChem BioAssay (NCATS)
# Values joined by “and” are separate entries in the source; they are usually repeats but may differ in a detail not shown here. Identical values can stand only once. Records with an inconclusive call do not appear. A structure can be active in one record and inactive in another. Active and inactive are the calls of the source. Unless noted, calls follow the shape of the dose curve; as a rule, active = well fitted curve in the direction sought with a large enough effect; inconclusive = small, poorly fitted or top-dose-only effect, or another doubt; inactive = no such curve, though single readings can be large; an effect the other way counts as inactive or inconclusive. Where a SMILES comes first, the peptide text is derived from it. [ ]: non-standard residue; d: D form. Hyp = O=C(O)[CH]1C[CH](O)CN1; Phe(ol) = N[CH](CO)Cc1ccccc1; Iva = CC[C](C)(N)C(=O)O; Aib = CC(C)(N)C(=O)O
# Experiments:
# [1] = target: Cytochrome P450 2C9 (Homo sapiens) (UniProt P11712); test: Cytochrome P450 family 2 subfamily C member 9 (CYP2C9) small molecule antagonists: luciferase biochemical (cell-free) qHTS assay (AID 1645842; active = well fitted curve in the direction sought with a large enough effect in the repeat runs; an effect the other way counts as inactive or inconclusive; also: nearly all actives have a fitted effect of over 55% in size); details: P450-Glo CYP2C9 enzyme assay, luciferin luminescence; series mostly up to 57.4 µM
# Chain of Cytochrome P450 2C9 (Homo sapiens) (P11712 whole entry, looked up): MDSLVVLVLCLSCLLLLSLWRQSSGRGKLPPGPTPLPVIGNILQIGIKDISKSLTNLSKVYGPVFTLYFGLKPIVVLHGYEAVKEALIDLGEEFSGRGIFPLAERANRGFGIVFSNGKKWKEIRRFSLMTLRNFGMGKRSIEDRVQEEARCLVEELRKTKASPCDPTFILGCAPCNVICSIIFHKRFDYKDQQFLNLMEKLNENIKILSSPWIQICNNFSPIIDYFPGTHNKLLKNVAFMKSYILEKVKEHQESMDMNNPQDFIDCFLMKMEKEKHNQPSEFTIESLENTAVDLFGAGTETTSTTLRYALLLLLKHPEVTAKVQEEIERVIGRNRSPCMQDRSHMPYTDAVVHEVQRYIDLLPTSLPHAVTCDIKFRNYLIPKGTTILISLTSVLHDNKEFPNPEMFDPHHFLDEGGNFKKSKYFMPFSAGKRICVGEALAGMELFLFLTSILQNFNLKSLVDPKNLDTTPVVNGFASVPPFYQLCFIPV
# Outline: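 P450-Glo CYP2C9 system: proluciferin substrate with enzyme in mix containing 0.4% BSA, 10 min at room temperature, then NADPH regeneration solution added and incubated 1 h at 37C. Detection reagent stopped reaction; luminescence read after 20 min as RLU.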
# [2] = Primary qHTS for inhibitors of nuclear receptor binding SET domain protein 2 (NSD2) in an RCH-ACV wild type WT cells (2C) (AID 1645877); details: RCH-ACV NSD2 WT (2C) viability, CellTiter-Glo, 72 h; series mostly up to 44.9 µM; also: nearly all actives have a fitted effect of over 70% in size
# [3] = Primary qHTS for inhibitors of nuclear receptor binding SET domain protein 2 (NSD2) in an isogenic RCH-ACV NSD2 p.E1099K mutant (9B) (AID 1645876); details: RCH-ACV (leukaemia line) NSD2 E1099K (9B) viability, CellTiter-Glo, 72 h; series mostly up to 44.9 µM; also: nearly all actives have a fitted effect of over 70% in size
# % is scaled to controls: 0 for no effect and ±100 for the full control effect; potency is read from the fitted curve at half-maximal effect.
structure (smiles),measurement,setting,value
CCn1c(-c2nonc2N)nc2c(C#CCO)ncc(OCCCN)c21,Potency,[1],inactive
same,Potency,[2],5.78 µM (active)
C=CC(=O)N1CCN(C(=O)CNc2cc(-c3ccccc3Cl)c(Cl)cc2OC)CC1,Potency,[1],3.01 µM (active)
same,Potency,[2],16.3 µM (active)
Cc1cccc(CC(=O)N2CCc3c2ccc(-c2cn(C)c4ncnc(N)c24)c3F)n1,Potency,[1],10.7 µM (active)
same,Potency,[2],16.4 µM (active)
Cn1ncnc1[C@@H]1c2n[nH]c(=O)c3cc(F)cc(c23)N[C@H]1c1ccc(F)cc1,Potency,[1],inactive
same,Potency,[3],20.5 µM (active)
same,Potency,[2],9.16 µM (active)
O=S(=O)(N[C@H]1CCCC[C@@H]1N1CCOCC1)c1ccc(Cl)cc1,Potency,[1],5.35 µM (active)
same,Potency,[3],inactive
same,Potency,[2],inactive
C/C=C(\C)C(=O)O[C@H]1C=C(CO)C(=O)[C@H](OC(C)=O)[C@H]1C(C)C,Potency,[3],2.84 µM (active)
same,Potency,[2],2.84 µM (active)
CC1(C)CC[C@]2(C(=O)O)[C@H](O)C[C@]3(C)C(=CCC4[C@@]5(C)CC[C@H](O[C@@H]6O[C@H](CO[C@@H]7OC[C@H](O)[C@H](O)[C@H]7O[C@@H]7OC[C@H](O)[C@H](O)[C@H]7O)[C@@H](O)[C@H](O)[C@H]6O)C(C)(C)C5CC[C@]43C)[C@@H]2C1 (some centres not stated),Potency,[3],4.35 µM (active)
same,"activity change, negative = cell killing",[2],-24.5% [at 9.23 µM] (inactive)
O=S(=O)(c1ccccc1)N(CC(F)(F)F)c1ccc(C(O)(C(F)(F)F)C(F)(F)F)cc1,Potency,[3],23 µM (active)
same,Potency,[2],23 µM (active)
COc1ccc(CCc2nc3c(C)c(-c4c(C)noc4C)c(C)cc3n2CCN2CCOCC2)cc1,Potency,[3],18.3 µM (active)
same,Potency,[2],18.3 µM (active)
C=C1[C@@H](OC(C)=O)CC[C@@]2(C)[C@@H](OC(C)=O)[C@H](OC(C)=O)C3=C(C)C[C@H](OC(=O)C(C)CC)[C@@H]([C@@H](OC(C)=O)[C@H]12)C3(C)C (some centres not stated),Potency,[3],1.21 µM (active)
same,Potency,[2],1.21 µM (active)
CC1(C)CC[C@]2(C(=O)O[C@@H]3O[C@H](CO)[C@@H](O)[C@H](O)[C@H]3O)CC[C@]3(C)C(=CCC4[C@@]5(C)CC[C@H](O[C@@H]6O[C@H](C(=O)O)[C@H](O)[C@H](O)[C@H]6O)C(C)(C)C5CC[C@]43C)[C@@H]2C1 (some centres not stated),Potency,[3],6.08 µM (active)
same,Potency,[2],5.41 µM (active)
O=C(NCCCc1ccccc1)c1cccc(-c2cc(O)c3ncccc3c2)c1,Potency,[3],12.9 µM (active)
same,Potency,[2],3.65 µM (active)
C=C1C(=O)OC2CC(C)C(CCC(C)=O)=CCC12 (configuration not stated),Potency,[3],18.3 µM (active)
same,Potency,[2],12.9 µM (active)
CC(=O)O[C@@H]1C2=C(O)C(=O)[C@](C)(OC(C)=O)C(=O)C2=CO[C@@]12O[C@@H](C)CC[C@H]2OC(C)=O,Potency,[3],inactive
O=C(NO)c1ccc(CC(=O)N(CCO)c2ccccc2)cc1,Potency,[3],16.3 µM (active)
same,Potency,[2],14.5 µM (active)
C1=C/COCc2cc(ccc2OCCN2CCCC2)Nc2nccc(n2)-c2cccc(c2)COC/1,Potency,[3],325 nM (active) and 417 nM (active)
same,Potency,[2],258 nM (active) and 417 nM (active)
CCN1CCN(Cc2ccc(NC(=O)c3ccc(C)c(Oc4ccnc5[nH]ccc45)c3)cc2C(F)(F)F)CC1,Potency,[3],0.713 µM (active)
same,Potency,[2],0.713 µM (active)
CCc1c[nH]c2ncnc(N3CC[C@](N)(CNC(=O)c4ccc(F)cc4F)C3)c12,Potency,[3],1.63 µM (active)
same,Potency,[2],3.65 µM (active)
C=C1C(=O)OC2/C=C(\C)CC/C=C(\C=O)C(OC)C(OC(=O)C(C)CC)C12 (configuration not stated),Potency,[3],7.13 µM (active)
same,Potency,[2],2.84 µM (active)
Cc1ccc(-c2ncccn2)c(C(=O)N2C[C@H](COc3ccc(F)cn3)CC[C@H]2C)c1,Potency,[3],inactive
same,Potency,[2],inactive
CCC(CC)(NC(=O)C(C)C)C(=O)N[C@@H](CCCN=C(N)N)C(=O)NC1(C(=O)NC(c2ccc(F)cc2)c2ccc(F)cc2)CCCC1,Potency,[3],inactive
same,Potency,[2],inactive
NC(=O)c1cnc(N[C@@H]2CCCC[C@@H]2N)nc1Nc1cccc(-n2nccn2)c1,Potency,[3],1.32 µM (active)
same,Potency,[2],1.32 µM (active)
COCCNCc1ccc(-c2cc3nccc(Oc4ccc(NC(=O)C5(C(=O)Nc6ccc(F)cc6)CC5)cc4F)c3s2)nc1,Potency,[3],2.9 µM (active)
same,Potency,[2],2.63 µM (active)
C=C(C)C(=O)O[C@H]1C[C@@](C)(O)C2(O)CCC(C)(/C=C3/OC(=O)C(COC)=C31)O2 (some centres not stated),Potency,[3],1.42 µM (active)
CN(C)C(=O)COC(=O)c1cc(-c2ccc(C3CCNCC3)cc2)c2ccc(-c3ccc(C(F)(F)F)cc3)cc2c1,Potency,[3],4.59 µM (active)
same,Potency,[2],4.59 µM (active)
COc1cc(C(=O)O)ccc1NC(=O)C1NC(CC(C)(C)C)C(C#N)(c2ccc(Cl)cc2F)C1c1cccc(Cl)c1F (configuration not stated),Potency,[3],inactive
COC1CC(O[C@H]2CC[C@]3(C)C4CC[C@]5(C)C(C6=CC(=O)OC6)=CCC56OC46CC[C@@H]3C2)OC(C)C1O[C@@H]1O[C@H](CO[C@@H]2O[C@H](CO)[C@@H](O)[C@H](O)[C@H]2O)[C@@H](O)[C@H](O)[C@H]1O (some centres not stated),Potency,[3],1.54 µM (active)
same,Potency,[2],2.75 µM (active)
C=C1C(=O)OC2/C=C(\CO)CC/C=C(\C=O)C(OC)C(OC(=O)C(C)CC)C12 (configuration not stated),Potency,[3],7.96 µM (active)
same,Potency,[2],5.02 µM (active)
N#Cc1cc(C2=Nc3ccc(Br)cc3NC(=O)C2)ccn1,Potency,[3],inactive
CCCCCCCCn1cc(CN(CC)CC)c2cc(-c3cnc(N)nc3)ccc21,Potency,[3],4.09 µM (active)
same,Potency,[2],3.25 µM (active)
CC(C)/C=C1\NC(=O)C(C(C)C)n2c1nc1ccccc1c2=O (configuration not stated),Potency,[3],inactive
same,Potency,[2],inactive
CCC(C)(NC(=O)C(CCC(N)=O)NC(=O)C1CC(O)CN1C(=O)C(C)(C)NC(=O)C(C)(C)NC(=O)C(CC(C)C)NC(=O)CNC(=O)C(NC(=O)C(C)(C)NC(=O)C(C)(C)NC(=O)C(C)(C)NC(=O)C(Cc1ccccc1)NC(C)=O)C(C)C)C(=O)N1CC(O)CC1C(=O)NC(C)(C)C(=O)NC(CO)Cc1ccccc1 (configuration not stated) (Ac-F[Aib][Aib][Aib]VGL[Aib][Aib][Hyp]Q[Iva][Hyp][Aib][Phe(ol)]; configuration not given here),"activity change, negative = viability loss",[3],-11.4% [at 9.23 µM] (inactive)
same,"activity change, negative = cell killing",[2],-29.8% [at 9.23 µM] (inactive)
COc1cc(CCO)ccc1O[C@@H]1O[C@H](CO)[C@@H](O)[C@H](O)[C@H]1O,Potency,[3],inactive
same,Potency,[2],inactive
CCCCOC(=O)NS(=O)(=O)c1sc(CC(C)C)cc1-c1ccc(Cn2ccnc2)cc1,Potency,[3],23.5 µM (active)
same,Potency,[2],20.9 µM (active)
COc1cc2c(cc1O)C1(Cc3ccc4c(c3C1O)OCO4)[N+](C)([O-])CC2 (configuration not stated),Potency,[3],inactive
N#Cc1ccc(O[C@@H]2c3ccccc3C[C@H]2N2CCC[C@@H](N)C2)c(Cl)c1,Potency,[3],20.5 µM (active)
same,Potency,[2],18.3 µM (active)
C=C1C(=O)OC2/C=C(\COC(C)=O)CC/C=C(\C=O)CC(OC(=O)C(C)CC)C12 (configuration not stated),Potency,[3],3.17 µM (active)
same,Potency,[2],2 µM (active)
CC(=O)OC1C(O)CC2(C)C(CCC3(C)C2CC=C2C4C5(CCC(CO[C@@H]6O[C@H](CO)[C@@H](O)[C@H](O)[C@H]6O)(OC5=O)C4(C)O)C(O)CC23C)C1(C)C (some centres not stated),Potency,[3],inactive
same,Potency,[2],inactive
C/C=C(\C)[C@@H]1C(C)=C[C@@H]2[C@H]([C@@H]1/C=C/C=C/C(=O)O)[C@@H](C)CC[C@@H]2O,Potency,[3],5.05 µM (active)
same,Potency,[2],4.01 µM (active)
CN(C)CCC(CSc1ccccc1)Nc1ccc(S(=O)(=O)NC(=O)c2ccc(N3CCN(Cc4ccccc4-c4ccc(Cl)cc4)CC3)cc2)cc1[N+](=O)[O-] (configuration not stated),Potency,[3],0.916 µM (active)
same,Potency,[2],0.515 µM (active)
CCOc1cc(C(C)(C)C)ccc1C1=NC(C)(c2ccc(Cl)cc2)C(C)(c2ccc(Cl)cc2)N1C(=O)N1CCN(CCCS(C)(=O)=O)CC1 (configuration not stated),Potency,[3],0.817 µM (active)
same,Potency,[2],0.258 µM (active)
C[C@H](Oc1cc(-c2cnn(C3CCNCC3)c2)cnc1N)c1c(Cl)ccc(F)c1Cl,Potency,[3],11.5 µM (active)
same,Potency,[2],12.9 µM (active)
CCn1c(-c2nonc2N)nc2c(C#CC(C)(C)O)ncc(OCC3CCCNC3)c21 (configuration not stated),Potency,[3],1.03 µM (active)
same,Potency,[2],1.45 µM (active)
Cn1ncc2cc(-c3cnc(N)c(Cl)c3N3CCC4(CCNC4=O)CC3)ccc21,Potency,[3],2.05 µM (active) and 3.72 µM (active)
same,Potency,[2],0.0934 µM (active)
CC(=O)C1=C(O)C=C2Oc3c(C(C)=O)c(O)c(C)c(O)c3[C@]2(C)C1=O,Potency,[3],inactive
same,Potency,[2],inactive
C[C@@H]1COCCN1c1cc(=O)n2c(n1)N(Cc1cncc(Cl)c1)[C@H](C(F)(F)F)CC2,Potency,[3],6.51 µM (active)
same,Potency,[2],6.51 µM (active) and inactive
CC1CCCC(O)CC(=O)c2c(O)cc(O)cc2CC(=O)O1 (configuration not stated),Potency,[3],8.01 µM (active)
same,Potency,[2],5.05 µM (active)
C=C1CC[C@H]2C(=C)CC[C@H]3C(=C)C(=O)O[C@@H]3[C@@H]12,Potency,[3],16.3 µM (active)
same,Potency,[2],10.3 µM (active)
COc1cccc(NCCC2(c3ccccc3)CC(C)(C)OC(C)(C)C2)c1,Potency,[3],inactive
same,Potency,[2],inactive
COc1cc([C@H]2O[C@H](c3cc(OC)c4c(c3)OCO4)[C@H](C)[C@H]2C)cc(OC)c1OC,Potency,[3],3.55 µM (active)
same,Potency,[2],3.55 µM (active)
